Growth data for eight molecules are collected here from PubChem BioAssay (NCI).

Among the test systems are HCT-15 colon; HT29 colon; SNB-75 CNS; SNB-19 CNS; U251 CNS; PC-3 prostate; SK-MEL-5 melanoma; UACC-62 melanoma; LOX IMVI melanoma; SK-MEL-28 melanoma; SK-MEL-2 melanoma; EKVX NSCLC; SN12C renal; UO-31 renal; TK-10 renal; ACHN renal; CAKI-1 renal; A498 renal; CCRF-CEM leukemia; MOLT-4 leukemia.
What all share (assay): NCI-60 one-dose screen, 48 h (100 = growth as untreated, 0 = no growth, -100 = all killed)
Holding throughout (settings): 10 µM unless noted

The structures appear in SMILES notation. Compounds without any hit were thinned out: in the full panel of roughly 83,000, 20% have a hit.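 Compound tested at a single concentration for 48 hours in 96-well plates; a percent growth value below 10 was scored as active.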 A number with no mark means an inactive call. Calls of active or inactive are those of the source.

As to `CC(C)(C)OC(=O)N1C/C(=C\c2ccoc2)C(=O)/C(=C/c2ccoc2)C1`, the growth was 99.6% with HCT-15 colon; 98% in the assay on HT29 colon; 77% with SNB-75 CNS; 96.5% in the assay with SNB-19 CNS; 88.2% in the assay on U251 CNS; 89.5% in the assay with PC-3 prostate. For the same molecule, the growth with SK-MEL-5 melanoma is 99.8%; with UACC-62 melanoma, 88.3%; in the assay on LOX IMVI melanoma it was 90.7%; in the assay on SK-MEL-28 melanoma it was 102%; in the assay with SK-MEL-2 melanoma it was 96.4%; with EKVX NSCLC it was 102%. Besides, the growth in the assay with SN12C renal was 97.8%; in the assay on UO-31 renal it was 74.2%; in the assay with TK-10 renal, 94.8%; in the assay on ACHN renal, 99.6%; in the assay on CAKI-1 renal, 82.5%; in the assay with A498 renal it was 74.1%. Moreover, the results for the growth in the assay on CCRF-CEM leukemia and in the assay with MOLT-4 leukemia were 16.5% and 76.1%, respectively.
In the case of `COc1cc(-c2cc(=O)oc3cc(O)ccc23)c(OC)c2c1OCO2`, the growth with HCT-15 colon was 92.4%; in the assay with HT29 colon, 102%; with SNB-75 CNS, 84.9%; in the assay with SNB-19 CNS it was 97.4%; in the assay on U251 CNS it was 94.6%; with PC-3 prostate it was 80.6%. Also, the growth was 90.6% in the assay on SK-MEL-5 melanoma; 74.3% in the assay on UACC-62 melanoma; 93.8% in the assay on LOX IMVI melanoma; 97% in the assay on SK-MEL-28 melanoma; 96.6% in the assay with SK-MEL-2 melanoma; 90.6% with EKVX NSCLC. Further, the growth was 84% with SN12C renal; 72.2% in the assay with UO-31 renal; 108% in the assay with TK-10 renal; 91.2% in the assay with ACHN renal; 76.9% in the assay on CAKI-1 renal; 94.6% in the assay on A498 renal.
As to `CCN(CC)S(=O)(=O)c1cccc([N+](=O)[O-])c1`, the growth in the assay on HCT-15 colon is 107%; in the assay with HT29 colon, 88.4%; in the assay on SNB-75 CNS it was 79.9%; in the assay with SNB-19 CNS, 103%; in the assay on U251 CNS, 88.9%; with PC-3 prostate, 75.4%. Besides, the growth was 97.9% with SK-MEL-5 melanoma; 102% with UACC-62 melanoma; 97.6% in the assay on LOX IMVI melanoma; 108% in the assay on SK-MEL-28 melanoma; 93% in the assay on SK-MEL-2 melanoma; 98.7% with EKVX NSCLC. Also, the growth was 100% in the assay on SN12C renal; 82.6% in the assay on UO-31 renal; 90% with TK-10 renal; 109% in the assay with ACHN renal; 91.3% in the assay with CAKI-1 renal; 73.2% with A498 renal. Also, the results for the growth in the assay on CCRF-CEM leukemia and in the assay with MOLT-4 leukemia were 102% and 105%, respectively.
In the case of `CC(C)(C)CC(C)(C)Nc1c(-c2ccc3c(c2)OCO3)nc2cnccn12`, the growth is 84.1% in the assay on HCT-15 colon; 80% with HT29 colon; 67.5% in the assay with SNB-75 CNS; 90.9% with SNB-19 CNS; 95.6% in the assay with U251 CNS; 67% with PC-3 prostate. The growth in the assay with SK-MEL-5 melanoma was 87.7%; with UACC-62 melanoma, 66%; in the assay with LOX IMVI melanoma, 94%; with SK-MEL-28 melanoma, 94.3%; with SK-MEL-2 melanoma, 95.6%; in the assay on EKVX NSCLC, 80.3%. Further, the growth in the assay with SN12C renal was 92.8%; in the assay on UO-31 renal, 63.1%; in the assay on TK-10 renal, 98.3%; in the assay on ACHN renal it was 86.5%; with CAKI-1 renal, 69.6%; in the assay with A498 renal, 75.6%. Also, the growth with CCRF-CEM leukemia is 89.1%.
On to `O=c1[nH]c2c(s1)CCCC2CN1CCCCC1` (stereo unspecified), for which the growth with HCT-15 colon was 107%; in the assay with HT29 colon, 95.2%; in the assay on SNB-75 CNS, 83.8%; with SNB-19 CNS it was 110%; in the assay on U251 CNS, 102%; with PC-3 prostate it was 91.9%. The growth with SK-MEL-5 melanoma is 99.8%; in the assay with UACC-62 melanoma it was 113%; in the assay on LOX IMVI melanoma, 95.5%; in the assay on SK-MEL-28 melanoma, 99.3%; in the assay on SK-MEL-2 melanoma it was 97.2%; in the assay with EKVX NSCLC, 105%. In addition, the growth with SN12C renal is 103%; in the assay with UO-31 renal, 89.3%; in the assay on TK-10 renal, 93%; in the assay on ACHN renal, 97.6%; in the assay with CAKI-1 renal it was 99%; with A498 renal, 95.8%. Further, the growth in the assay on CCRF-CEM leukemia is 109%.
`COc1ccc(C(O)c2cc3c(N)c(C(=O)Nc4cccc(Br)c4C)sc3nc2C)cc1` (stereo unspecified): the growth is 18.6% in the assay on HCT-15 colon; -16% (active) in the assay with HT29 colon; -1.38% (active) in the assay on SNB-75 CNS; 44% in the assay on SNB-19 CNS; 20.9% in the assay with U251 CNS; 26.9% in the assay on PC-3 prostate. Besides, the growth in the assay on SK-MEL-5 melanoma is -7.36% (active); in the assay on UACC-62 melanoma, 27.2%; in the assay on LOX IMVI melanoma, 32.7%; in the assay with SK-MEL-28 melanoma it was 64.7%; in the assay with SK-MEL-2 melanoma, 9.35% (active); in the assay on EKVX NSCLC, 37.7%. Further, the growth was 17.9% in the assay on SN12C renal; 33.5% with UO-31 renal; 27% in the assay on TK-10 renal; 29.1% in the assay on ACHN renal; 41.1% in the assay with CAKI-1 renal; -16.1% (active) in the assay on A498 renal. Further, the results for the growth with CCRF-CEM leukemia and in the assay with MOLT-4 leukemia were 16.4% and 23.1%, respectively.
Take `CC(=O)OCC(=O)[C@@]1(O)CC[C@H]2[C@@H]3CC(=C(Br)Br)C4=CC(=O)CC[C@]4(C)[C@H]3C(=O)C[C@@]21C`: the growth in the assay with HCT-15 colon is 94.4%; in the assay on HT29 colon, 92.1%; in the assay with SNB-75 CNS, 81.2%; in the assay with SNB-19 CNS it was 92.6%; in the assay with U251 CNS it was 82.9%; in the assay with PC-3 prostate, 76.1%. Besides, the growth in the assay on SK-MEL-5 melanoma is 95.2%; in the assay on UACC-62 melanoma, 82.5%; with LOX IMVI melanoma, 97.3%; in the assay on SK-MEL-28 melanoma, 102%; in the assay on SK-MEL-2 melanoma, 78.7%; with EKVX NSCLC, 90.1%. The growth with SN12C renal was 93.6%; in the assay with UO-31 renal, 68.3%; in the assay with TK-10 renal, 91.2%; in the assay with ACHN renal, 94.1%; with CAKI-1 renal it was 81.7%; in the assay with A498 renal it was 79.5%. Further, the growth in the assay on CCRF-CEM leukemia is 83.3%; with MOLT-4 leukemia, 93.1%.
As for `CCN(CC)CCOC(COc1cc(C)cc(C)c1)COc1cc(C)cc(C)c1`, the growth was 34.5% in the assay on HCT-15 colon; 10.3% in the assay on HT29 colon; 61.4% with SNB-75 CNS; 47.5% in the assay with SNB-19 CNS; 32.5% with U251 CNS; 33.6% in the assay on PC-3 prostate. Moreover, the growth with SK-MEL-5 melanoma is -88.5% (active); in the assay with UACC-62 melanoma, 46.4%; in the assay on LOX IMVI melanoma, -12% (active); in the assay on SK-MEL-28 melanoma it was 39.6%; with SK-MEL-2 melanoma, 86.7%; in the assay with EKVX NSCLC, 53%. In addition, the growth is 28.8% with SN12C renal; 31.6% in the assay on UO-31 renal; 48% in the assay on TK-10 renal; 46.2% in the assay with ACHN renal; 40.1% in the assay on CAKI-1 renal; 28.4% in the assay with A498 renal. In addition, the figures for the growth with CCRF-CEM leukemia and in the assay on MOLT-4 leukemia were 14.5% and 13.5%, respectively.
